This note sets out measurements from PubChem BioAssay AID485367 (National Center for Advancing Translational Sciences (NCATS), 2010).

Out of some 330,000 compounds screened, about 560 (0.17%) were called active. Inconclusive results (about 1%) are left out. This excerpt belongs to a sample that is enriched for actives. Values without a mark were called inactive. Calls follow the shape of the dose curve; as a rule, active = well fitted inhibition curve with a large enough effect; inconclusive = small, poorly fitted or top-dose-only effect, or effect the other way; inactive = flat fitted curve, though single readings scatter.
Potency is read from the fitted curve at half-maximal effect.

Sequence of ATP-dependent 6-phosphofructokinase (Trypanosoma brucei brucei) (O15648 whole entry, looked up): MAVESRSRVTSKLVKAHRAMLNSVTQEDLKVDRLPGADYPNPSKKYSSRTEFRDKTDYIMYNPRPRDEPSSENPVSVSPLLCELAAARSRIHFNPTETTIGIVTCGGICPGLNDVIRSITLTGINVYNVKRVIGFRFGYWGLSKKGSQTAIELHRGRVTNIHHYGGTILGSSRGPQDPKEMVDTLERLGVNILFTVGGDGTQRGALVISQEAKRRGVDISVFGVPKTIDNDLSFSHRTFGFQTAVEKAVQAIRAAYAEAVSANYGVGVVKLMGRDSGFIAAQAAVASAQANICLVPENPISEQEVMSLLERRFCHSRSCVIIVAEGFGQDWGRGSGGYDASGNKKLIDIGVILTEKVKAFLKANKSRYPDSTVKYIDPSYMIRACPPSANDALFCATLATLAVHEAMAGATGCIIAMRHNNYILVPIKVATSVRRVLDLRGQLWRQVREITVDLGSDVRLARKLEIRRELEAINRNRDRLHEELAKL

This assay deals with ATP-dependent 6-phosphofructokinase (Trypanosoma brucei brucei) (UniProt O15648). The assay can be described thus: qHTS Assay to Find Inhibitors of T. brucei phosphofructokinase. Also: nearly all actives have a fitted effect of over 60% in size. To be noted: T. brucei PFK, ADP-Glo luminescence; series mostly up to 57.5 µM; activity, negative = inhibition: at the top concentration. From the text:
NIH Molecular Libraries Probe Production Network [MLPCN] NIH Chemical Genomics Center [NCGC] Grant: 1 R03 MH092153-01 PI Name: Malcolm Walkinshaw, University of Edinburgh NCGC Assay Overview: Various species of the protozoan family Trypanosomatidae are responsible for a range of serious human diseases in tropical and subtropical areas of the world. […] Many of the disorders caused by trypanosomatids are fatal if left untreated, but most currently used drugs are inefficient and toxic. […] Oxidative metabolism involving the mitochondrial tricarboxylic acid cycle and oxidative phosphorylation are repressed in these parasites, and recent RNA interference (RNAi) experiments have shown that even partial depletion of certain individual glycolytic enzymes can lead to the death of cultured parasites. One such glycolytic enzyme, phosphofructokinase (PFK), catalyzes the formation of fructose-1,6-bisphosphate (F1,6BP) and ADP from fructose-6-phosphate (F6P) and ATP, and in many metabolic circumstances makes an important contribution to the control of flux through the glycolytic pathway. As a specific glycolytic target, PFK is particularly attractive as it catalyzes the first irreversible step in glycolysis, and structural and kinetic studies have shown very substantial and essential differences from corresponding host enzymes, allowing for the discovery of parasite-selective inhibitors. The goal of this screen is to find small-molecule inhibitors of T. brucei PFK using a biochemical assay that measures PFK activity as a function of ADP production. A luminescence-based assay for T. brucei PFK activity has been developed which uses luciferase to detect production of ADP. Traditional luciferase-based nucleotide detection reagents rely on ATP production as a direct substrate for the luciferase reaction; however, PFK catalyzes the transfer of a phosphate from ATP to F6P, resulting in the net depletion of ATP. To directly measure the ADP product of the PFK reaction, we used the ADP-Glo detection kit (Promega), which utilizes two separate reactions to 1) deplete all remaining uncatalyzed ATP and 2) convert all remaining ADP to ATP, which is then detected through a traditional luciferase-coupled reaction. Compounds were screened as a concentration-titration series that ranged from 57 uM to 0.7 nM.
NCGC Assay Protocol Summary: NCGC Assay Protocol Summary: Substrate buffer was dispensed into white, solid 1536-well plates at 3uL/well in 0.1M triethanolamine (TEA) buffer, pH 8.0, containing final concentrations of 5 mM MgCl2, 0.01% Tween20, 0.5 mM fructose-6-phosphate (F6P) and 0.1mM ATP. Then, 23 nL of compounds or DMSO were delivered to each well using a pin tool. One uL T. brucei PFK (0.1M TEA, 0.01% Tween20, 0.1% bovine serum albumin (BSA) and 1.25nM PFK, final concentrations) was then dispensed, and plates were incubated at room temperature for 45 min. The luminescent detection reagent, ADP-Glo (Promega), was then added in two steps: the first reagent, ADP-Glo (which converts remaining uncatalyzed ATP), was added at 2.5uL/well and incubated for ten minutes at room temperature, and the second component, Kinase Detection reagent (which converts ADP to ATP as a substrate for luciferase-based luminescence), was added immediately after at 5uL/well, followed by one final ten minute room temperature incubation. The plates were measured on a ViewLux plate reader for luminescent signal using a clear filter with a one second exposure. The %Activity was determined from the corrected luminescence values. As no specific T. brucei PFK inhibitors have been identified in the literature, 1x (1.25nM) and 0x PFK enzyme controls (untreated) were included to normalize %Activity of identified inhibitors; 0x enzyme values corresponded to 100%Activity (full inhibition), while 1x PFK enzyme values were used to normalize 0%Activity (no inhibition). Concentration-response curves were fitted to the signals arising from the resulting luminescence. […]
For the compound `CC(Oc1cc2oc(=O)c3c(c2cc1Cl)CCCC3)C(=O)NCc1ccncc1` (stereo unspecified), the “activity, negative = inhibition” value was 0.885%.

Take `O=C(COC(=O)CCCN1C(=O)c2cccc3cccc(c23)C1=O)NC1CCS(=O)(=O)C1` (stereo unspecified): the “activity, negative = inhibition” value is -7.52%.

In the case of `Cc1ccccc1NC(=O)Cc1nc(COC(=O)c2cccnc2Cl)cs1`, the “activity, negative = inhibition” value was 0.473%.

In the case of `CCOc1cccc(/C=N/N2C(=O)CSC2=S)c1O`, the Potency was 7.57 µM (active).

As to `Cc1cccc(-n2c(N)c(C(=O)N3CCN(C)CC3)sc2=S)c1`, the Potency was 12 µM (active).

For the compound `CC1CCC(NC(=O)CN(C)S(=O)(=O)c2ccc3c(c2)c(=O)n(C)c(=O)n3C)CC1` (stereo unspecified), the “activity, negative = inhibition” value is 0.492%.

With `Cc1nn(C(C)CC(=O)O)c(C)c1C` (stereo unspecified), the “activity, negative = inhibition” value is -4.85%.

Turning to `O=C(Cn1c(COc2ccccc2)nc2ccccc21)Nc1cc(Cl)c(Cl)cc1Cl`, the “activity, negative = inhibition” value was -10.8%.

With `Cc1c(Cl)cccc1NC(=O)Nc1ccc(C(=O)N2CCCC2)cc1`, the “activity, negative = inhibition” value was -3.91%.

Take `CN(Cc1ccc(CNC[C@H]2O[C@@H](n3cnc4c(N)ncnc43)[C@H](O)[C@@H]2O)o1)S(C)(=O)=O`: the “activity, negative = inhibition” value was 0%.

As to `Cc1cccc(NC(=S)NC23CN4CN(CN(C4)C2)C3)c1`, the “activity, negative = inhibition” value is -1.16%.

With `Cc1ccc(-n2c(N)c(C(=O)N3CCOCC3)sc2=S)c(C)c1`, the “activity, negative = inhibition” value is -2.32%.

Consider `Cc1nc2ccccc2c(=O)n1NC(=O)c1ccccc1`, for which the “activity, negative = inhibition” value was 2.74%.

On to `N#Cc1ccccc1-n1c(N)c(C(=O)N2CCCC2)sc1=S`, for which the “activity, negative = inhibition” value was 0.585%.

With `Cc1nn(Cc2ccc(F)cc2)c(C)c1NC(=O)c1cccnc1Cl`, the “activity, negative = inhibition” value was 0.406%.

Take `Cc1cc(C)cc(C(=O)N2CCN=C2SCc2ccc([N+](=O)[O-])cc2)c1`: the “activity, negative = inhibition” value is 3.53%.

Regarding `C/C(=N/Nc1ccc(Cl)cc1)c1cnnc(-c2ccccc2)n1`, the “activity, negative = inhibition” value is 5.32%.

As for `CCN(CC(=O)N1CCCC1)S(=O)(=O)c1ccc(F)cc1`, the “activity, negative = inhibition” value was 1.92%.

Take `COc1ccc(C(=O)/C=C/c2ccc(-c3ccccc3)cc2)cc1CSCC(=O)O`: the “activity, negative = inhibition” value was -0.707%.

Consider `O=C(NCc1ccc(Cl)c(Cl)c1)c1cccnc1`, for which the Potency was 23.9 µM (active).

Take `COC(=O)c1ccc(COc2ccc(/C=C/C(=O)c3ccc(OC)c(CSCC(=O)O)c3)cc2OC)cc1`: the Potency is 4.78 µM (active).

On to `CN[C@H](C(=O)NC[C@H]1O[C@@H](n2cnc3c(N)ncnc32)[C@H](O)[C@@H]1O)[C@@H](C)OCc1ccccc1`, for which the “activity, negative = inhibition” value is -2.64%.

`CC(C)CN(CC(C)C)CC(O)CN(c1ccccc1)S(=O)(=O)c1ccccc1[N+](=O)[O-]` (stereo unspecified): the “activity, negative = inhibition” value was -3.71%.

As to `CC(CN1CCC(n2nccc2NC(=O)C2CCCC2)CC1)c1ccccc1` (stereo unspecified), the “activity, negative = inhibition” value was -20.9%.

In the case of `CCCc1nn(C)c2c(=O)[nH]c(-c3cc(S(N)(=O)=O)ccc3OCC)nc12`, the “activity, negative = inhibition” value was 7.25%.

In the case of `COc1cccc(CNC(=O)C2CC(=O)N(C3CCCCCCC3)C2)c1` (stereo unspecified), the “activity, negative = inhibition” value was 1.34%.

`O=C(CN(CC1CCCO1)C(=O)CNS(=O)(=O)c1ccc(F)cc1)NCc1ccco1` (stereo unspecified): the “activity, negative = inhibition” value is -5.87%.

In the case of `O=C1CCN(Cc2ccccc2)CCN1[C@H](CSc1ccccc1)c1ccccc1`, the “activity, negative = inhibition” value was 0.129%.

As to `O=C(NCc1ccccn1)c1ccc2nc(-c3ccco3)c(-c3ccco3)nc2c1`, the Potency was 2.13 µM (active).

Regarding `Cc1cccc(NS(=O)(=O)c2ccc(-c3cnc(C4CC4)o3)cc2)c1`, the “activity, negative = inhibition” value is -6.58%.

As for `COc1cnc(SCc2ccc(Cl)c(Cl)c2)nc1Cl`, the Potency is 26.9 µM (active).

Take `O=C(NC(Cc1ccccc1)C(=O)N1CCCC(C(F)(F)F)C1)c1ccccc1` (stereo unspecified): the “activity, negative = inhibition” value was 1.45%.

Consider `O=C(NC1CCN(Cc2ccccc2)CC1)c1cc(Br)c(Br)[nH]1`, for which the “activity, negative = inhibition” value was -0.675%.

Take `COc1ccc(CCNC(=O)c2cnc(Cl)c(Cl)c2)cc1`: the “activity, negative = inhibition” value was -9.9%.

For the compound `Cc1ccc(-c2nn(-c3ccccc3)cc2/C=C2\SC(=S)N(CCCCCC(=O)O)C2=O)o1`, the Potency was 4.78 µM (active).

For `O=C(OCC(=O)N1CCc2ccccc21)c1ccc([N+](=O)[O-])cc1`, the “activity, negative = inhibition” value was 17.6%.

Regarding `COc1cc(NC(=O)COC(=O)CSc2ccc3ccccc3c2)c(C)cc1[N+](=O)[O-]`, the “activity, negative = inhibition” value is 0.214%.

Regarding `O=C(CNS(=O)(=O)c1ccc2ccccc2c1)Nc1ccc(F)c(F)c1F`, the “activity, negative = inhibition” value was -1.12%.

In the case of `CC1(N2CCOCC2)CC2(O)C(=[N+]1[O-])CCc1nonc12` (stereo unspecified), the “activity, negative = inhibition” value was 0.181%.

As for `O=C(C1CCN(c2nnc(-n3cccc3)s2)CC1)N1CCc2ccccc2C1`, the “activity, negative = inhibition” value was -0.0102%.

Consider `CC(C)C[C@H](NC(=O)N1CCn2c1nc1ccccc12)C(=O)NC1CC1`, for which the “activity, negative = inhibition” value is 1.02%.

As for `O=C(COC(=O)C12CC3CC(CC(C3)C1)C2)NCc1ccco1`, the “activity, negative = inhibition” value was 3.92%.

In the case of `OC(CNCC1CCCO1)Cn1c2ccc(Br)cc2c2cc(Br)ccc21` (stereo unspecified), the “activity, negative = inhibition” value was -2.71%.

Take `O=C(COC(=O)c1cccs1)NCc1cccs1`: the “activity, negative = inhibition” value is 0.216%.

As to `COc1ccc(NS(=O)(=O)c2ccc(C)c(C(=O)NNC(=O)c3csc(N4CCOCC4)n3)c2)cc1`, the “activity, negative = inhibition” value is -10%.

As for `Cc1cnc(C(=O)N2CCCC(C(=O)c3ccc(C(F)(F)F)cc3)C2)cn1` (stereo unspecified), the “activity, negative = inhibition” value is 2.16%.

`N#CCSc1nn(-c2ccc(F)cc2)c(=S)s1`: the “activity, negative = inhibition” value is 0.779%.

`COc1ccc(-c2nc3c(s2)CCc2onc(-c4ccc(OC)cc4)c2-3)cc1`: the “activity, negative = inhibition” value was -0.904%.

For the compound `Cc1nc(SCc2ccc(F)cc2)c([N+](=O)[O-])[nH]1`, the “activity, negative = inhibition” value was 1.96%.

`COc1cc(C2C(N3C(=O)c4ccccc4C3=O)C(=O)N2c2ccc(C)c(C)c2)cc(OC)c1OC` (stereo unspecified): the “activity, negative = inhibition” value was -1.29%.

As for `O=C(COc1nsnc1N1CCOCC1)Nc1ccccc1Cl`, the “activity, negative = inhibition” value is 2.58%.
